Screens from PubChem BioAssay.
Most compounds without a hit are left out; they make up all but 1.2% or so of the library.
GCN5L2 inh = qHTS Assay for Inhibitors of GCN5L2; GCN5L2 HAT assay, ThioGlo1 CoA-SH fluorescence; Potency, µM (titrated, usually from 58.9 µM), inactives show at the top dose activity change, negative = inhibition, usual class: inhibitors; actives 0.21% (n = 390,000); AID 504327, 2011; further: potency means the concentration at half of the fitted maximal effect
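Compounds, pin-transferred from DMSO stocks, meet 20nM GCN5L2 for 15 min before the reaction begins with H3(1-25) peptide (75uM) and acetyl-CoA (70uM). Thiol-reactive ThioGlo1 reports CoA release over 20 min at room temperature.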
PI4K2A block = qHTS for small molecular inhibitors of PI4K2A | activity change, negative = inhibition, % at 76.9 µM | purified PI4K2A, ADP-Glo luminescence, 1 h; active compounds read low | actives 0.13% (n = 420,000) | Phosphatidylinositol 4-kinase type 2-alpha (Homo sapiens), Q9BTU6; in the data active means activity change below about -50%; inconclusive means mostly about -30% to -49%;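 further: -100% = wells without enzyme as full effect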
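PI4K2A activity was measured by ADP-Glo luminescence: enzyme (4 ug/mL stock) and phosphatidylinositol (1.2 mM stock) in Tris pH 7.5/MgCl2/EGTA/Triton X-100 buffer were reacted with ATP (300 microM stock) for one hour at ambient temperature.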
PI5P4K alpha inh = qHTS for Inhibitors of phosphatidylinositol 5-phosphate 4-kinase (PI5P4K). PI5P4Kalpha enzyme, ADP-Glo luminescence, 60 min; active compounds read low. Phosphatidylinositol 5-phosphate 4-kinase type-2 alpha (Homo sapiens), P48426. max response, %. actives 1.2% (n = 330,000). AID 652105, 2013; active means max response of -50% or lower; inconclusive means between -30% and -50%; inactive means -30% or higher; further: value at the top dose of about 77 µM
Target sequence (P48426 whole entry, looked up): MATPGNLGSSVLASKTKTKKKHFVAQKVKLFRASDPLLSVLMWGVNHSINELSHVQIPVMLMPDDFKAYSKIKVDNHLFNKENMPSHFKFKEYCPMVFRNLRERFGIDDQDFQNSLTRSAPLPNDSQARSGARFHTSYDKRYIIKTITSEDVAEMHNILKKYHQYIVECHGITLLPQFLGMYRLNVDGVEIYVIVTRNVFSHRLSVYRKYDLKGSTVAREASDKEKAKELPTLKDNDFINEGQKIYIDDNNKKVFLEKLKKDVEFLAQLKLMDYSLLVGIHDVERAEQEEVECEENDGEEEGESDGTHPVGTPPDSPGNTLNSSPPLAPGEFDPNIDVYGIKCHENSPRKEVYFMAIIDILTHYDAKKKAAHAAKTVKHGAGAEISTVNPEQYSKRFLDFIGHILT
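PI5P4Kalpha ADP-Glo assay; 5 microM ATP final; 60 min RT reaction; HEPES pH 7.4/EGTA/CHAPS, 5% DMSO; controls lacking substrate or enzyme; luminescent end-point.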
Tb PGK inh = qHTS Assay to Find Inhibitors of Phosphoglycerate Kinase. Phosphoglycerate kinase, glycosomal (Trypanosoma brucei brucei), P07378. PGK/GAPDH coupled, Kinase-Glo luminescence, 60 min. Potency, µM (highest dose often 57.5 µM), without a hit: top-dose activity change, negative = inhibition, most hits filed as inhibitors. actives 0.043% (n = 380,000); further: potency means the concentration at half of the fitted maximal effect; nearly all actives have a fitted effect of over 60% in size
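Recombinant glycosomal PGK reaction used 1,3-bisphosphoglycerate generated in-well by GAPDH (100nM final) in 100mM TEA pH 7.6, 5mM MgCl2, 0.01% Tween-20. After 60 minutes at room temperature, ATP was read by Kinase-Glo Plus luminescence end-point.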
GoLoco inh red = qHTS Assay for Inhibitors of RGS12 GoLoco Motif Activity (Red Fluorophore) | Guanine nucleotide-binding protein G(i) subunit alpha-1 (Homo sapiens), P63096 | Gai1:RGS12 GoLoco peptide FP, rhodamine, 10 min | Potency, µM (top dose mostly 61.6 µM), for the others: top-dose activity, negative = inhibition, usual class: inhibitors | actives 0.44% (n = 230,000); active means well fitted inhibition curve with a large enough effect, not every such curve was filed as active; inactive means no such curve, though single readings can be large or run the other way; further: potency means the concentration at half of the fitted maximal effect; nearly all actives have a fitted effect of over 30% in size
Pin1 inhibitor = qHTS Assay to Find Inhibitors of Pin1 | Peptidyl-prolyl cis-trans isomerase NIMA-interacting 1 (Homo sapiens), Q13526 | Pin1 FP peptide displacement, HiFluor488, 10 min | Potency, µM (series often up to 115 µM), for inactives: at the highest dose activity, negative = inhibition, usual class: inhibitors | actives 0.009% (n = 390,000) | AID 504891, 2011; active means well fitted inhibition curve with a large enough effect in the polarisation, with a control signal flat, not every such curve was filed as active; inconclusive means small, poorly fitted or top-dose-only effect, or effect the other way, or a change in a side signal; inactive means no such curve, though single readings can be large or run the other way; the % refers to the polarisation; further: potency means the concentration at half of the fitted maximal effect
Target sequence (Q13526 whole entry, looked up): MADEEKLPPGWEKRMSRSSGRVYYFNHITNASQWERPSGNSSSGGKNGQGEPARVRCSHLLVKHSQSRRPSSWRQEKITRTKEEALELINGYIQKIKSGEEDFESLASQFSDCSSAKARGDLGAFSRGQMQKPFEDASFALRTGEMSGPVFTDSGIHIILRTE
ADP-Glo counter = qHTS for Inhibitors of PI5P4K: ADP-Glo counter assay. Potency, µM (doses to about 76.9 µM), for the others: at the top dose activity change, negative = inhibition, actives largely listed as inhibitors. ADP-Glo detection counter-screen, luciferase luminescence, no enzyme. 1,100 tested, under 10 active. AID 743285, 2014. shares compounds with PI5P4K alpha inh
Active calls of the source: *; ! = not confirmed by another sample. Unless noted, the call rests on the fitted dose curve; in most records, active means well fitted curve in the direction sought with a large enough effect; inconclusive means small, poorly fitted or top-dose-only effect, or another doubt; inactive means no such curve, though single readings can be large; an effect the other way counts as inactive or inconclusive. Unless noted, on the % scale 0 is the no-effect control and ±100 the full control effect.

How did COc1ccccc1NC(=O)CSc1ccc(-c2ccco2)nn1 do in these assays?
GCN5L2 inh: inconclusive; PI4K2A block: 0; PI5P4K alpha inh: -19; Tb PGK inh: -4%; Pin1 inhibitor: -9%

Results for COc1ccc2c3c(cccc13)C(=O)N(O)C2=O ?
GCN5L2 inh: -6%; PI4K2A block: -1; PI5P4K alpha inh: -3; Tb PGK inh: 0%; GoLoco inh red: -5%; Pin1 inhibitor: inconclusive

What do the screens show for `O=C(CSc1nnnn1-c1ccccc1)Nc1nc(-c2ccccc2)ns1`?
GCN5L2 inh: -4%; PI4K2A block: -9; PI5P4K alpha inh: 9; Tb PGK inh: -7%; GoLoco inh red: 4%; Pin1 inhibitor: -1%

How did CCCCc1nnc(NC(=O)CC(=O)Nc2ccccc2C(=O)O)s1 do in these assays?
GCN5L2 inh: -1%; PI4K2A block: 5; PI5P4K alpha inh: -61*; Tb PGK inh: 0%; GoLoco inh red: 12%; Pin1 inhibitor: -11%; ADP-Glo counter: -9%

Results for CCCCN(C(=O)c1cccc(-n2cccc2)c1)c1c(N)n(CCC)c(=O)[nH]c1=O ?
GCN5L2 inh: -24%; PI4K2A block: 0; PI5P4K alpha inh: -61*; Tb PGK inh: -26%; Pin1 inhibitor: -9%; ADP-Glo counter: 2%

How did O=C(O)CN1C(=O)C=CC1=O do in these assays?
PI4K2A block: -15; PI5P4K alpha inh: -15; Tb PGK inh: inconclusive

How did Fc1cccc(Cl)c1CNc1ccc(N2CCCC2)cc1 do in these assays?
GCN5L2 inh: -5%; PI4K2A block: -7; PI5P4K alpha inh: -63*; Tb PGK inh: 6%; GoLoco inh red: -14%; Pin1 inhibitor: 1%; ADP-Glo counter: -21%

How did COc1ccc(Nc2nc(N)c(C(=O)c3ccc(F)cc3)s2)cc1 do in these assays?
GCN5L2 inh: -19%; PI4K2A block: -2; PI5P4K alpha inh: -54*; Tb PGK inh: -7%; Pin1 inhibitor: -3%; ADP-Glo counter: 1%

How did CC(=O)NC(c1ccccc1)c1nc(-c2csc3ccccc23)cs1 (stereo unspecified) do in these assays?
PI4K2A block: -3; PI5P4K alpha inh: 18

What do the screens show for `O=C1NC(=O)c2c(NC(=O)C3CCCO3)cccc21` (stereo unspecified)?
PI4K2A block: -11; Tb PGK inh: -9%; GoLoco inh red: 3%; Pin1 inhibitor: 2%

Results for Cc1ccnc2nc(C(=O)OCC(=O)NC3CCC(C)CC3)nn12 (stereo unspecified) ?
GCN5L2 inh: -6%; PI4K2A block: 7; PI5P4K alpha inh: 0; Tb PGK inh: -8%; Pin1 inhibitor: 9%

What do the screens show for `CCOc1ccc(Cl)cc1S(=O)(=O)n1cnc2ccccc21`?
GCN5L2 inh: -24%; PI4K2A block: -10; PI5P4K alpha inh: 1; Tb PGK inh: 0%; GoLoco inh red: -3%; Pin1 inhibitor: 0%; ADP-Glo counter: -7%

Results for CSc1ncccc1C(=O)Nc1ccc(OC(F)(F)F)cc1 ?
GCN5L2 inh: 1%; PI4K2A block: -2; PI5P4K alpha inh: -58*; Tb PGK inh: -1%; GoLoco inh red: 7%; Pin1 inhibitor: -18%; ADP-Glo counter: 2%

What do the screens show for `CC(C)N1CCc2c(sc(NC(=O)c3ccc(S(=O)(=O)N4CCOCC4)cc3)c2C#N)C1`?
GCN5L2 inh: -10%; PI4K2A block: -4; PI5P4K alpha inh: 2; Tb PGK inh: -7%; GoLoco inh red: 164%; Pin1 inhibitor: inconclusive

Results for COc1ccc(NC(=O)CC(c2ccccc2)c2ccco2)cc1 (stereo unspecified) ?
GCN5L2 inh: -8%; PI4K2A block: 0; PI5P4K alpha inh: -23; Tb PGK inh: -4%; GoLoco inh red: 12%; Pin1 inhibitor: 3%

How did Cc1cccc(NC(=O)CNC(=O)c2cccc(-n3cccc3)c2)c1C do in these assays?
GCN5L2 inh: inconclusive; PI4K2A block: -15; PI5P4K alpha inh: -80*; Tb PGK inh: inconclusive; Pin1 inhibitor: -7%; ADP-Glo counter: -10%

How did Cc1ccc2c(c1)N(CC(=O)N1CCCCCC1)C(=O)C(C)O2 (stereo unspecified) do in these assays?
GCN5L2 inh: 1%; PI4K2A block: -1; PI5P4K alpha inh: -73*; Tb PGK inh: -7%; Pin1 inhibitor: -6%; ADP-Glo counter: 3%

How did c1ccc(-c2cc3nc(NCc4cccs4)nc(NCc4ccc5occc5c4)c3s2)cc1 do in these assays?
PI4K2A block: -4; ADP-Glo counter: -7%

How did CCCCCc1c(-c2cccc(OC)c2)ncn1CCc1ccccc1OC do in these assays?
PI4K2A block: -7; PI5P4K alpha inh: 3

What do the screens show for `CCC(=O)c1ccc(OCC(=O)N2CCN(S(=O)(=O)c3ccc(Cl)s3)CC2)cc1`?
GCN5L2 inh: -25%; PI4K2A block: -8; PI5P4K alpha inh: -54*; Tb PGK inh: -1%; Pin1 inhibitor: 1%; ADP-Glo counter: -11%

How did CCN1CCN(Cc2ccc(NC(=O)c3cc(NC(=O)c4cc5cccc(OC)c5o4)cc(OC)c3)cc2C(F)(F)F)CC1 do in these assays?
GCN5L2 inh: -13%; PI4K2A block: -6; PI5P4K alpha inh: -61*!; Tb PGK inh: 1%; GoLoco inh red: 5%; Pin1 inhibitor: 24%; ADP-Glo counter: 7%

How did O=C(NCC1CCCCC1)c1cccc([N+](=O)[O-])c1 do in these assays?
GCN5L2 inh: 0%; PI4K2A block: 8; PI5P4K alpha inh: -62*; Tb PGK inh: -9%; Pin1 inhibitor: 1%; ADP-Glo counter: 1%
